Test results taken from the supplement of paper PMC10849652.
The full data set covers some 7,900 targets. This sample favours those with a hit. About 0.6% of all pairs of compound and target were hits.

Key:
Test in all cases: log2 fold change, soluble protein after heating vs DMSO (PISA); higher = thermal stabilisation; K562 cells, 10 uM, 30 min; active = over 0.2 and 3.5 SD of the protein, either way, in both replicates (recomputed)
[1] = compound: C1=CC=C(C=C1)[C@H](COC2=CC3=C(C=C2)NC(=O)N3)NC(=O)C4=CC=CN(C4=O)CC5=CC(=C(C=C5)F)F
Summary of the method: (§1)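 Soluble protein was quantified by TMTpro 16plex LC-MS/MS after channel sums were equalised. It was obtained as the supernatant after 21,000xg for 90 min from pooled aliquots of K562 cells (2×10^6 cells/mL, 10 μM compound, 30 min) heated for 3 min across 48°C-58°C and extracted in PBS with 0.5% NP-40 at 4°C. Thermal stability values are relative to control samples and come from duplicates. They are given as log2 fold changes.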

[2] = compound: CC1=C(SC2=C1C(=N[C@H](C3=NN=C(N32)C)CC(=O)N)C4=CC=C(C=C4)Cl)C
Summary of the method: as §1

[3] = compound: CC1=C2C(=CC=C1)N=C(N(C2=O)C3=CC=CC=C3C)CN4C=NC5=C(N=CN=C54)N
Summary of the method: as §1

[4] = compound: Cc1sc2c(c1C)C(c1ccc(Cl)cc1)=N[C@@H](CC(=O)OC(C)(C)C)c1nnc(C)n1-2
Summary of the method: as §1

[5] = compound: c1ccc([C@@H]2C[C@H]2NC2CCNCC2)cc1
Summary of the method: as §1

Measured: log2 fold change

POLR2A (UniProt P24928)
inactive: [1] -0.014 | [2] 0.158 | [3] 0.031 | [4] 0.17 | [5] -0.059

PIP4K2B (UniProt P78356)
inactive: [1] -0.102 | [2] 0.018 | [3] -0.034 | [4] -0.038 | [5] -0.026

PDS5B (UniProt Q9NTI5)
inactive: [1] -0.153 | [2] 0.029 | [3] 0.169 | [4] 0.233 | [5] -0.011

PGM3 isoform 4 (UniProt O95394)
Sequence of UniProt O95394 (O95394 whole entry, looked up): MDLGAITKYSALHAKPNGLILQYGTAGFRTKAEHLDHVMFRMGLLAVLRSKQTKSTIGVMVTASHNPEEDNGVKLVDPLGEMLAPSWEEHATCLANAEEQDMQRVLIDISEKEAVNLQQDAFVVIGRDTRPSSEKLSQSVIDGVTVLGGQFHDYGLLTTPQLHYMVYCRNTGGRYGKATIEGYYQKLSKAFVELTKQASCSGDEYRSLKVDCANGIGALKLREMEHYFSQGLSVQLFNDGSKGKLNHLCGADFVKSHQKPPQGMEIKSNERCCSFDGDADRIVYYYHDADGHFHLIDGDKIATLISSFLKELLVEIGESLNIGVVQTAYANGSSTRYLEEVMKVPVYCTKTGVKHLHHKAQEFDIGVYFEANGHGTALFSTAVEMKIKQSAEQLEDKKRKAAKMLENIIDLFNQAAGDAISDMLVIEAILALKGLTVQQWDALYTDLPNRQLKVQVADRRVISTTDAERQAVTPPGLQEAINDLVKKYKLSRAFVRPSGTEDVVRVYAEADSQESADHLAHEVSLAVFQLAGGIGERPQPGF
inactive: [1] -0.082 | [2] 0.039 | [3] 0.066 | [4] 0.012 | [5] -0.088

PHKG2 (UniProt P15735)
Sequence of UniProt P15735 (P15735 whole entry, looked up): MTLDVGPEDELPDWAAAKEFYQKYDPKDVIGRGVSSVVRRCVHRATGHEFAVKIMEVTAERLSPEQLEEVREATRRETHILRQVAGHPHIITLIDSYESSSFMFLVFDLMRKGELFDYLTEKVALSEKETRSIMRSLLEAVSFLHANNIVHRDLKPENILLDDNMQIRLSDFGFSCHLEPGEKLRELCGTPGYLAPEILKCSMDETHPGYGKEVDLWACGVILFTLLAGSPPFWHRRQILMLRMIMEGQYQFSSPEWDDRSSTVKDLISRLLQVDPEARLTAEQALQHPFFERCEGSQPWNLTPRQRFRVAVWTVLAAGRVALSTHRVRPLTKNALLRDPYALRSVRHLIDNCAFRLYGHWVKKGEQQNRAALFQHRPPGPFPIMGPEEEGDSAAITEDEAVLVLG
inactive: [1] 0.028 | [2] -0.033 | [3] 0.013 | [4] 0.051 | [5] 0.026

PLD3 (UniProt Q8IV08)
Sequence of UniProt Q8IV08 (Q8IV08 whole entry, looked up): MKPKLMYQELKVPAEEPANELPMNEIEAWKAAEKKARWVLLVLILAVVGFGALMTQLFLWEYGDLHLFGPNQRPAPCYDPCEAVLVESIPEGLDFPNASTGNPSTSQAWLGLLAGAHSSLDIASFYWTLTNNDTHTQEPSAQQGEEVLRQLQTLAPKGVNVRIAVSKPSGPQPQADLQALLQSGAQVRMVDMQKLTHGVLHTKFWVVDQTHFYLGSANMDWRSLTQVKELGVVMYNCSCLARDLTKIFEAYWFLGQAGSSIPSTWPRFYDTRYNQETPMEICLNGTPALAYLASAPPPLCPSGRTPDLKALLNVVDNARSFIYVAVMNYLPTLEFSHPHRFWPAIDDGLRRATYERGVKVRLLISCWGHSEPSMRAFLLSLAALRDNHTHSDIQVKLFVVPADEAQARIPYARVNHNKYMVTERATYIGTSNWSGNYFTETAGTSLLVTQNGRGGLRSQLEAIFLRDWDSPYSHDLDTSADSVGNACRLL
inactive: [1] 0.022 | [2] 0.058 | [3] 0.033 | [4] 0.017 | [5] 0.009

PSMB4 (UniProt P28070)
inactive: [1] 0.024 | [2] -0.037 | [3] -0.038 | [4] -0.009 | [5] 0.03

POLA1 (UniProt P09884)
inactive: [1] -0.059 | [2] 0.105 | [3] 0.101 | [4] -0.012 | [5] 0

PARG (UniProt Q86W56)
inactive: [1] -0.043 | [2] -0.013 | [3] 0.018 | [4] -0.009 | [5] -0.075

PLBD2 (UniProt Q8NHP8)
inactive: [1] 0.011 | [2] 0.01 | [3] 0.01 | [4] -0.006 | [5] 0.007

PELP1 (UniProt Q8IZL8)
inactive: [1] 0 | [2] 0.006 | [3] -0.028 | [4] -0.044 | [5] -0.013

PEX13 (UniProt Q92968)
Sequence of UniProt Q92968 (Q92968 whole entry, looked up): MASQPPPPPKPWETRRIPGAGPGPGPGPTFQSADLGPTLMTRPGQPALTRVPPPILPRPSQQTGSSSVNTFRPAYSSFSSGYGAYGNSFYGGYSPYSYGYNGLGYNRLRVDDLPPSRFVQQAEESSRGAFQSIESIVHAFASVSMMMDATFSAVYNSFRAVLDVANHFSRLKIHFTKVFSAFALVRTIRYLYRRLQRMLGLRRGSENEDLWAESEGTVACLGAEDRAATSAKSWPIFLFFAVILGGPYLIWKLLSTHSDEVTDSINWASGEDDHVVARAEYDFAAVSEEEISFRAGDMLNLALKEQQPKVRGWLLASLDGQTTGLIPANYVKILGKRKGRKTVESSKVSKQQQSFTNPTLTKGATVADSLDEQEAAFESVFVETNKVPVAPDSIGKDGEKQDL
inactive: [1] -0.064 | [2] 0.05 | [3] 0.078 | [4] -0.107 | [5] 0.001

PRKCA (UniProt P17252)
inactive: [1] -0.035 | [2] 0.124 | [3] 0.14 | [4] 0.002 | [5] -0.038

PMPCA (UniProt Q10713)
Sequence of UniProt Q10713 (Q10713 whole entry, looked up): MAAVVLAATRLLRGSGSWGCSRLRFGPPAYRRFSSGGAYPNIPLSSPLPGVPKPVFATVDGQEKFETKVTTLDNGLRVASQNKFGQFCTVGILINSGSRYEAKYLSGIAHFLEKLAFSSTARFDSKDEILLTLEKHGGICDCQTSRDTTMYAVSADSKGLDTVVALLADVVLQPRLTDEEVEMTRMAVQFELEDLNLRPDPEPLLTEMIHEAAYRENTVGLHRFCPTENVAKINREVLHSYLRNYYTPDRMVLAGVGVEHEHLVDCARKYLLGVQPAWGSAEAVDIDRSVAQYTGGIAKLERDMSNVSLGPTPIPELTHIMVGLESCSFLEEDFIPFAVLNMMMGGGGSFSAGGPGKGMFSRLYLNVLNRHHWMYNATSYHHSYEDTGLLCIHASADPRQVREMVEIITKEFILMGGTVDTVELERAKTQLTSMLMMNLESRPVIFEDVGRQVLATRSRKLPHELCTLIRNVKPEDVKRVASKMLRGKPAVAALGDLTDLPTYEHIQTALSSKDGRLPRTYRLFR
inactive: [1] -0.015 | [2] 0.121 | [3] 0.06 | [4] 0.018 | [5] -0.047

PRCP (UniProt P42785)
inactive: [1] 0.023 | [2] -0.036 | [3] -0.061 | [4] 0.018 | [5] 0.062

PPP6R1 (UniProt Q9UPN7)
Sequence of UniProt Q9UPN7 (Q9UPN7 whole entry, looked up): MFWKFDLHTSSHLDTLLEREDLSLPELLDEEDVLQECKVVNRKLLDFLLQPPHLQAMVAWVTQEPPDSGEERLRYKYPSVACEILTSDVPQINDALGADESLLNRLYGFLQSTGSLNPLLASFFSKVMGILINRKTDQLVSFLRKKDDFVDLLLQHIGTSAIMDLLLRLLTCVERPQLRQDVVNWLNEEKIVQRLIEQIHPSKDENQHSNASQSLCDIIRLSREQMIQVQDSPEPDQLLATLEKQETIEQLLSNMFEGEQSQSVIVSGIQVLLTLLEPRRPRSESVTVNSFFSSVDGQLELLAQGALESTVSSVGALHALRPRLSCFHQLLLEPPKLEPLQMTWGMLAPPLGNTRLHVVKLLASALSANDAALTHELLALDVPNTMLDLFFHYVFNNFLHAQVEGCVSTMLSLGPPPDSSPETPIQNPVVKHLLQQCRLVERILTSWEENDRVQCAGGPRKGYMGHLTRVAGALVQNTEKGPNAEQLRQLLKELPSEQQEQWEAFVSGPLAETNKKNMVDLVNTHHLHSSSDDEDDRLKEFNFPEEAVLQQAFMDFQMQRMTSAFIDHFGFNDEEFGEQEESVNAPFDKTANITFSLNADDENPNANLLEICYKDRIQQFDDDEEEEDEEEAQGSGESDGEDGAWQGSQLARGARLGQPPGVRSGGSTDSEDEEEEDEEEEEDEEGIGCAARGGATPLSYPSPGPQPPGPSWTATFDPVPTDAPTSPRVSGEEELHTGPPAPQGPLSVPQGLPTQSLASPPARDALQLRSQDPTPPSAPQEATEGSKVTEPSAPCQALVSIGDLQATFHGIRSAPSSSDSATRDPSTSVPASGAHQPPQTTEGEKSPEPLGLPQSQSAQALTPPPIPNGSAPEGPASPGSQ
inactive: [1] -0.011 | [2] 0.002 | [3] 0.108 | [4] 0.005 | [5] 0.001

PRPF40A (UniProt O75400)
inactive: [1] -0.008 | [2] 0.016 | [3] 0.123 | [4] -0.022 | [5] 0.037

PTPA (UniProt Q15257)
inactive: [1] -0.013 | [2] 0.021 | [3] 0.005 | [4] -0.041 | [5] -0.003

PGK2 (UniProt P07205)
Sequence of UniProt P07205 (P07205 whole entry, looked up): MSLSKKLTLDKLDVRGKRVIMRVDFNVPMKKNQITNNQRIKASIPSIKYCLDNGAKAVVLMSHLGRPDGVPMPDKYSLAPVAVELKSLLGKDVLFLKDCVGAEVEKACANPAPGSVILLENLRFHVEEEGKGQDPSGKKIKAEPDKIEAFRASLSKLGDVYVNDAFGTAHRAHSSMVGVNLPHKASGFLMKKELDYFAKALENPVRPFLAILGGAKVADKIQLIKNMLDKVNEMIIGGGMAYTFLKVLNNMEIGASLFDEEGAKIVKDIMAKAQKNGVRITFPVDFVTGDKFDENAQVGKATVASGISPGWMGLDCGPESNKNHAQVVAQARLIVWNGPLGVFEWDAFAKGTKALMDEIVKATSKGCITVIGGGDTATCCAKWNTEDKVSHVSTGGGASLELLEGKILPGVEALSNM
inactive: [1] -0.1 | [2] 0.046 | [3] 0.153 | [4] 0.037 | [5] 0.034

PLIN2 (UniProt Q99541)
inactive: [1] -0.063 | [2] -0.006 | [3] 0.093 | [4] 0.004 | [5] 0.015

PTRH2 (UniProt Q9Y3E5)
Sequence of UniProt Q9Y3E5 (Q9Y3E5 whole entry, looked up): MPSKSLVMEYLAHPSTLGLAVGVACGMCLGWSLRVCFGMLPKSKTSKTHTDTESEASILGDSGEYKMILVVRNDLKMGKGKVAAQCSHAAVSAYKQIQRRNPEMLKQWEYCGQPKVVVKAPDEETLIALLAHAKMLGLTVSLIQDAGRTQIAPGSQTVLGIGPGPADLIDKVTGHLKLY
inactive: [1] 0.018 | [2] 0.068 | [3] 0.019 | [4] -0.106 | [5] -0.02

POLR2C (UniProt P19387)
inactive: [1] -0.091 | [2] 0.125 | [3] -0.023 | [4] 0.155 | [5] -0.092

PKN2 (UniProt Q16513)
inactive: [1] -0.075 | [2] 0.103 | [3] 0.066 | [4] 0.029 | [5] 0.044

PRKCE (UniProt Q02156)
inactive: [1] -0.065 | [2] 0.033 | [3] 0.071 | [4] 0.018 | [5] 0

POLD1 (UniProt P28340)
Sequence of UniProt P28340 (P28340 whole entry, looked up): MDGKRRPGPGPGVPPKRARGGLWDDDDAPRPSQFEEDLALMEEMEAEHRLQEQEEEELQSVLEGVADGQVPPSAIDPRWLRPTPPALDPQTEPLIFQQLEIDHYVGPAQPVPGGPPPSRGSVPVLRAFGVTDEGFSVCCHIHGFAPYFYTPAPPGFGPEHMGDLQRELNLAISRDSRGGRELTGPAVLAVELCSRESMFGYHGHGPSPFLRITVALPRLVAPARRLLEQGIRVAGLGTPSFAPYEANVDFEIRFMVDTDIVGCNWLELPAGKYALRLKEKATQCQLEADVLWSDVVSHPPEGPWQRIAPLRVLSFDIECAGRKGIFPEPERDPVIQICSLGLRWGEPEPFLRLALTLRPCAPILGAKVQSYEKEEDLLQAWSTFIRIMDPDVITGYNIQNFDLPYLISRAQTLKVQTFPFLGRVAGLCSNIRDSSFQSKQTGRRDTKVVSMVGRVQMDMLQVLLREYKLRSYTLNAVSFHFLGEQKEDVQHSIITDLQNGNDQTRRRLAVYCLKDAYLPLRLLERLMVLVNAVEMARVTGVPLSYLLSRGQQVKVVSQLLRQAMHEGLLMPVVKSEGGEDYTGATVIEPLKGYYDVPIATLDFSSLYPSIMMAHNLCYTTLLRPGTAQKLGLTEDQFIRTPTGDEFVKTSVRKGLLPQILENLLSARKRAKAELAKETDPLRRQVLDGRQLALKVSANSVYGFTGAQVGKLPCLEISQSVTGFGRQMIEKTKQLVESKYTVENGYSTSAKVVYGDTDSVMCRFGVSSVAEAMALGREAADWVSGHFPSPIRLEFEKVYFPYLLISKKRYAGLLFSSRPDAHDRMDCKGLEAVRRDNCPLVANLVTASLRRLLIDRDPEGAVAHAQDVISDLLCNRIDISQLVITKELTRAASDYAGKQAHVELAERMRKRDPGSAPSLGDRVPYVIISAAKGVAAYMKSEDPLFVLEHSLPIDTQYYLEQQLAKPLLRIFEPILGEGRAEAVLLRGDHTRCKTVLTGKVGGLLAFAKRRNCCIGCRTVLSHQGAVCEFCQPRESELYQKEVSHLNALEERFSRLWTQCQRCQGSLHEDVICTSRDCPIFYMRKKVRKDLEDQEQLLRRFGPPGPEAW
inactive: [1] 0.017 | [2] 0.019 | [3] 0.094 | [4] 0.048 | [5] 0
